# Assay results as given in article PMC5700166.
# Numbering of substitutions follows the chain as printed.
# Key:
# Assay in all cases: protein-binding microarray (PBM); PBM: ~300 nM protein, 6 mM HEPES pH 7.8, 80 mM KCl, 0.5 mM EDTA, 0.5 mM EGTA, 6% glycerol, 35 ng/ul poly-dIdC, 1% milk, 1 h, room temperature; Ap Aiptasia and Nv Nematostella (sea anemones) / Co Capsaspora / Aq Amphimedon (sponge) / Dm Drosophila / Hu human; RHD is the Rel homology domain; high values mean tight binding
# Conditions in all cases: dsDNA, one strand shown
# [1] = target: T1, GST-Nv-NF-kB (Cys allele) (Nematostella vectensis, UniProt E5G601 2-411)
# T1 sequence: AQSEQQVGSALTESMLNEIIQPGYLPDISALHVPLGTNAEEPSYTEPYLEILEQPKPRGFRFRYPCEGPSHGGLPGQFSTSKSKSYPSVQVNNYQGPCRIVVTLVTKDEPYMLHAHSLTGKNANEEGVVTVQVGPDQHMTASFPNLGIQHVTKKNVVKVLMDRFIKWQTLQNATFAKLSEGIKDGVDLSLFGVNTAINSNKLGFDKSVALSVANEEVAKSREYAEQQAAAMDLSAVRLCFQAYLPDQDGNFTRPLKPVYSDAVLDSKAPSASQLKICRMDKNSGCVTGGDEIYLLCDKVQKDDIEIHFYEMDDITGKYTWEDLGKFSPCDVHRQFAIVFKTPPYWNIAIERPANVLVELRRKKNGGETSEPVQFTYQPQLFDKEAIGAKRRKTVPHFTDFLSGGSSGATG
# [2] = target: T2, GST-Nv-NF-kB (Ser allele) (Nematostella vectensis, UniProt A7UNT2 2-411)
# T2 sequence: T1 sequence with Q21R, C66S, S207N, E215Q, V217A, E225K, A268E, D399E
# GST-Dm-Relish = target: T3, GST-Dm-Relish (Drosophila melanogaster, UniProt Q94527 99-473)
# T3 sequence: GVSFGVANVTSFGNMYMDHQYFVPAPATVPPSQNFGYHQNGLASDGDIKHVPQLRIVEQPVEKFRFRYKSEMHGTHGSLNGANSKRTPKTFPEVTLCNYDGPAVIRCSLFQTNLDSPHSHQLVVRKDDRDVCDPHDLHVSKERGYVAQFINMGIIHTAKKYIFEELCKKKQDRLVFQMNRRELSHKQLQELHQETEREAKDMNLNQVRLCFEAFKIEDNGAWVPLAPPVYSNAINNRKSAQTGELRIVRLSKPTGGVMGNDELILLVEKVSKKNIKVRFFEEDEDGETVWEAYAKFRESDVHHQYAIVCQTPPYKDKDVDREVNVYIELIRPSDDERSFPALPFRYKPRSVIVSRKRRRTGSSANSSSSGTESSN
# GST-Hu-p50 = GST-Hu-p50 (Homo sapiens, UniProt P19838 7-356)
# Sequence of GST-Hu-p50 (P19838 7-356): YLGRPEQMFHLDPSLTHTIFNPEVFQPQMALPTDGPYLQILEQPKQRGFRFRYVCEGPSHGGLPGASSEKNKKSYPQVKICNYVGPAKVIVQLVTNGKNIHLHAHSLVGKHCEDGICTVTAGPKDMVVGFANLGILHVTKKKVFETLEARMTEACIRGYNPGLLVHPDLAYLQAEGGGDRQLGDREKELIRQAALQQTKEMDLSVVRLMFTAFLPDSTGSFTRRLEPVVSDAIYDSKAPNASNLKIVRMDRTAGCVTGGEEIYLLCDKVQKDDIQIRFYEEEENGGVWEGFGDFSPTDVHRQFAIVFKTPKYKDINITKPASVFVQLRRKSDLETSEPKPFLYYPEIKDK
# GST-Aq-NF-kB = target: T4, GST-Aq-NF-kB (Amphimedon queenslandica, UniProt A9Y5G7 2-389)
# T4 sequence: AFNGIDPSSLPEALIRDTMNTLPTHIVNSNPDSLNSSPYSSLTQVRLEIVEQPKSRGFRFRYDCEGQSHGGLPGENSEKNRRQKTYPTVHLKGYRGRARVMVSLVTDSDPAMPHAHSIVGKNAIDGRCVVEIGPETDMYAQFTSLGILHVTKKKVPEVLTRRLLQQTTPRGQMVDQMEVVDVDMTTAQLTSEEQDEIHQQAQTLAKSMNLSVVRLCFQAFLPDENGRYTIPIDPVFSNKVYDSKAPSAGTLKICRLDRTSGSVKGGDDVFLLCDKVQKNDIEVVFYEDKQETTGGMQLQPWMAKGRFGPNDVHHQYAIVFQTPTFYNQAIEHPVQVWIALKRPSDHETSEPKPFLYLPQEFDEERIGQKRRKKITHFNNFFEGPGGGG
# GST-Co-NF-kB = target: T5, GST-Co-NF-kB (Capsaspora owczarzaki, UniProt F1ARL5 200-546)
# T5 sequence: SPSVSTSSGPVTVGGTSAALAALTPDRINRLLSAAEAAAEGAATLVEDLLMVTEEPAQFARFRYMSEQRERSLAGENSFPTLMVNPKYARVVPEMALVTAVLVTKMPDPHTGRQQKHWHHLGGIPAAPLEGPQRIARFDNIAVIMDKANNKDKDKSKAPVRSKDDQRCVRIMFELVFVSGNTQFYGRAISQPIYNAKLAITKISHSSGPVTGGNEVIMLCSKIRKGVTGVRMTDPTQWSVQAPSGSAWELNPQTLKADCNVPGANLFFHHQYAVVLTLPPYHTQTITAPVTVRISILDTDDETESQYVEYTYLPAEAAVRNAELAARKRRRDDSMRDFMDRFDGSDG
# GST-Ap-NF-kB RHD = target: T6, GST-Ap-NF-kB RHD (Exaiptasia pallida (Aiptasia), UniProt A0A913YAJ5 2-422)
# T6 sequence: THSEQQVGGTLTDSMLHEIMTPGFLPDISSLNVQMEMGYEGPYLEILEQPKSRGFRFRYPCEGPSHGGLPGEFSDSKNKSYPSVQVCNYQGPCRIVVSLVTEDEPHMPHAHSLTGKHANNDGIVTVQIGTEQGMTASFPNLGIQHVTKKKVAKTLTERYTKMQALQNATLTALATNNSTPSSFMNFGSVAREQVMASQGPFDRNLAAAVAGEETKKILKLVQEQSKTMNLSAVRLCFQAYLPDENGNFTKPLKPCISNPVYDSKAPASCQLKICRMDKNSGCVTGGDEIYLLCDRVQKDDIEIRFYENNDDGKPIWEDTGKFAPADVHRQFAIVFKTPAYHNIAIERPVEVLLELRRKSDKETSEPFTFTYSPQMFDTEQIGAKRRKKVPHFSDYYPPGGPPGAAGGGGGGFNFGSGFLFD
sequence,measurement,setting,value
CCGATTAACATCACTCTTCTCGGTGATGTTAATCGGGTCTTGATTCGCTTGACGCTGCTG,binding signal,[1],1.05 z-score
same,binding signal,[2],1.37 z-score
same,binding signal,GST-Dm-Relish,1.33 z-score
same,binding signal,GST-Hu-p50,1.72 z-score
CCGATTAACATCAAGTACTTTCCTGATGTTAATCGGGTCTTGATTCGCTTGACGCTGCTG,binding signal,GST-Dm-Relish,5.26 z-score
same,binding signal,GST-Aq-NF-kB,1.81 z-score
CCGATTAACATCACCAGGTTAGGTGATGTTAATCGGGTCTTGATTCGCTTGACGCTGCTG,binding signal,[1],1.1 z-score
same,binding signal,[2],1.85 z-score
same,binding signal,GST-Dm-Relish,1.36 z-score
same,binding signal,GST-Hu-p50,3.09 z-score
CCGATTAACATCACCCTCCAATTTGATGTTAATCGGGTCTTGATTCGCTTGACGCTGCTG,binding signal,GST-Hu-p50,1.13 z-score
CCGATTAACATCACCTGAACTATTGATGTTAATCGGGTCTTGATTCGCTTGACGCTGCTG,binding signal,GST-Hu-p50,1.45 z-score
CCGATTAACATCAGGAATTCCAATGATGTTAATCGGGTCTTGATTCGCTTGACGCTGCTG,binding signal,GST-Dm-Relish,2.77 z-score
same,binding signal,GST-Aq-NF-kB,1.38 z-score
CCGATTAACATCACGGGCAGTGGTGATGTTAATCGGGTCTTGATTCGCTTGACGCTGCTG,binding signal,GST-Co-NF-kB,1.25 z-score
same,binding signal,GST-Dm-Relish,1.02 z-score
same,binding signal,GST-Hu-p50,1.37 z-score
CCGATTAACATCACCTTGTGATCTGATGTTAATCGGGTCTTGATTCGCTTGACGCTGCTG,binding signal,GST-Hu-p50,1.21 z-score
CCGATTAACATCAGAATTTTTCCTGATGTTAATCGGGTCTTGATTCGCTTGACGCTGCTG,binding signal,GST-Hu-p50,1.1 z-score
CCGATTAACATCACCTGGTCGGGTGATGTTAATCGGGTCTTGATTCGCTTGACGCTGCTG,binding signal,[2],1.03 z-score
same,binding signal,GST-Co-NF-kB,1.5 z-score
same,binding signal,GST-Dm-Relish,1.13 z-score
same,binding signal,GST-Hu-p50,2.04 z-score
CCGATTAACATCAGCAATGTAGGTGATGTTAATCGGGTCTTGATTCGCTTGACGCTGCTG,binding signal,GST-Hu-p50,1.13 z-score
CCGATTAACATCAGGAAATGGGATGATGTTAATCGGGTCTTGATTCGCTTGACGCTGCTG,binding signal,GST-Ap-NF-kB RHD,1.33 z-score
CCGATTAACATCATGGGGTGTGCTGATGTTAATCGGGTCTTGATTCGCTTGACGCTGCTG,binding signal,GST-Ap-NF-kB RHD,1.12 z-score
same,binding signal,GST-Co-NF-kB,1.28 z-score
CCGATTAACATCAAGGGGGGATATGATGTTAATCGGGTCTTGATTCGCTTGACGCTGCTG,binding signal,GST-Ap-NF-kB RHD,5.79 z-score
same,binding signal,[1],4.88 z-score
same,binding signal,GST-Co-NF-kB,6.15 z-score
same,binding signal,GST-Dm-Relish,4.29 z-score
CCGATTAACATCAATCAGCGGGGTGATGTTAATCGGGTCTTGATTCGCTTGACGCTGCTG,binding signal,GST-Ap-NF-kB RHD,1.21 z-score
same,binding signal,GST-Co-NF-kB,2.43 z-score
CCGATTAACATCAGTACCTCGTATGATGTTAATCGGGTCTTGATTCGCTTGACGCTGCTG,binding signal,[2],1.04 z-score
CCGATTAACATCACCCGCGCTCATGATGTTAATCGGGTCTTGATTCGCTTGACGCTGCTG,binding signal,GST-Ap-NF-kB RHD,1.32 z-score
same,binding signal,GST-Dm-Relish,1.06 z-score
CCGATTAACATCACTACCCCGGATGATGTTAATCGGGTCTTGATTCGCTTGACGCTGCTG,binding signal,GST-Ap-NF-kB RHD,1.88 z-score
same,binding signal,GST-Co-NF-kB,3.19 z-score
CCGATTAACATCAGTAGGTGAAGTGATGTTAATCGGGTCTTGATTCGCTTGACGCTGCTG,binding signal,GST-Co-NF-kB,1.02 z-score
CCGATTAACATCATCCCTTGTCATGATGTTAATCGGGTCTTGATTCGCTTGACGCTGCTG,binding signal,GST-Ap-NF-kB RHD,1.2 z-score
CCGATTAACATCAAGGGGGGGGATGATGTTAATCGGGTCTTGATTCGCTTGACGCTGCTG,binding signal,GST-Ap-NF-kB RHD,7.71 z-score
same,binding signal,GST-Co-NF-kB,7.64 z-score
same,binding signal,GST-Dm-Relish,5.31 z-score
CCGATTAACATCAGTGGTACTTGTGATGTTAATCGGGTCTTGATTCGCTTGACGCTGCTG,binding signal,[2],1.44 z-score
same,binding signal,GST-Dm-Relish,1.25 z-score
CCGATTAACATCACTAGGTAGTCTGATGTTAATCGGGTCTTGATTCGCTTGACGCTGCTG,binding signal,[2],1.04 z-score
CCGATTAACATCACGTGGGGCGTTGATGTTAATCGGGTCTTGATTCGCTTGACGCTGCTG,binding signal,[1],1.36 z-score
CCGATTAACATCACTAGGCGGGATGATGTTAATCGGGTCTTGATTCGCTTGACGCTGCTG,binding signal,GST-Ap-NF-kB RHD,1.56 z-score
same,binding signal,GST-Co-NF-kB,1.92 z-score
